DRD3 antagonist: qHTS of D3 Dopamine Receptor Antagonist: qHTS | D(3) dopamine receptor (Homo sapiens), P35462 | D3R cells, DiscoveRx beta-arrestin luminescence, antagonist mode; stronger effect = lower value | max response, negative = inhibition, % | 360,000 tested, 2.5% active; in the data active = max response below about -50%; inconclusive = no clear call, values can overlap the other calls
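Cells plated overnight at 1500 cells/well, then exposed to library compounds with dopamine controls for 90 minutes at 37 degrees C. DiscoveRx reagent added for 30–60 minutes at room temperature; luminescence read, quantitative HTS format.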
DRD3 agonist: qHTS of D3 Dopamine Receptor Agonist: qHTS. D(3) dopamine receptor (Homo sapiens), P35462. D3R DiscoveRx beta-arrestin cells, luminescence, 90 min. max activation, %. 410,000 tested, 0.58% active. AID 652048, 2013; in the data active = max activation above about 30%
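Cells at 1500/well, incubated overnight, then treated with pinned compounds (dopamine as control) for 90 min at 37 degrees C. DiscoveRx reagent added for 30 - 60 minutes at room temperature; luminescence read.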
D1 potentiator: Potentiators of Human D1 Dopamine Receptor: qHTS. D(1A) dopamine receptor (Homo sapiens), P21728. HEK293 TREx D1 cells, calcium flux, dopamine EC20 potentiation. potentiation, % at 10 µM. 360,000 tested, 0.036% active. AID 504651, 2011; in the data active = potentiation above about 30%
Target sequence (P21728 whole entry, looked up): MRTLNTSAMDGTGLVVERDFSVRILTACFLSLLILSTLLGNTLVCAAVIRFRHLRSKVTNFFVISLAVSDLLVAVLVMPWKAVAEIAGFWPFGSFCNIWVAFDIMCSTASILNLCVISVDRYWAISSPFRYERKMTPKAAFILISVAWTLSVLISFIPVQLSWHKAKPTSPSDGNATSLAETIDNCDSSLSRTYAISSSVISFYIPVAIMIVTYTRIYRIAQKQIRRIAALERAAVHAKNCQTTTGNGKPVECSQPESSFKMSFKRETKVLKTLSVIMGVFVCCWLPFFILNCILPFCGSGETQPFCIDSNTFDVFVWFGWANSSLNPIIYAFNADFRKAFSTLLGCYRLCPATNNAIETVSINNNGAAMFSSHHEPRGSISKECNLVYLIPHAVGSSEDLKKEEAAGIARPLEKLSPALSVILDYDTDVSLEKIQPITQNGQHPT
D1 antag: Antagonist of Human D 1 Dopamine Receptor: qHTS. D(1A) dopamine receptor (Homo sapiens), P21728. HEK293 TREx D1 cells, calcium flux, dopamine EC80; stronger effect = lower value. activity change, negative = inhibition, % at 10 µM. 360,000 tested, 3.2% active; in the data active = activity change below about -30%
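Cells carrying a force-coupled, tetracycline-inducible human D1 receptor report calcium flux. Each well gets a 10 s baseline, compound with 180 s monitoring, then an EC80 dopamine stimulus with a second 180 s kinetic read.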
Chronic BCR inh: qHTS Assay to Find Inhibitors of Chronic Active B-Cell Receptor Signaling | ABC-DLBCL IkBa-CBG/CBR reporter, luminescence ratio, 4 h | 340,000 tested, 0.05% active | Potency, µM (titrated, usually from 46.1 µM), actives largely listed as inhibitors | AID 493014, 2011; active = well fitted inhibition curve with a large enough effect in the signal ratio, with a control signal flat, not every such curve was filed as active; inconclusive = small, poorly fitted or top-dose-only effect, or effect the other way, or a change in a side signal; the % refers to the signal ratio
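Compounds up to 46 uM were incubated four hours with TMD8 cells whose green CBG68 luciferase is fused to IkappaBalpha; red CBR luminescence normalised the signal, and concentration-effect curves were fitted to fusion, red and ratio data.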
D1 agonist: Allosteric Agonists of the Human D1 Dopamine Receptor: qHTS. D(1A) dopamine receptor (Homo sapiens), P21728. HEK293 T-REx D1 cells, calcium flux, agonist mode. activation, % at 2 µM. 360,000 tested, 1% active. AID 504660, 2011; in the data active = activation above about 30%
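Agonism was scored from calcium flux recorded over 180 s (1 read/s) after pintool compound addition, following a 10-cycle baseline. Cells were inducible force-coupled HEK293 TREx D1, plated overnight at 30 C and loaded with no-wash calcium dye.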
Large screens that a line does not name were inactive. Compounds with a hit are over-represented: about 6% of the library has one in this group of screens.

COc1ccc(C2(C(=O)c3ccccc3)C(=O)c3ccccc3C2=O)cc1	Chronic BCR inh inconclusive
COc1ccc(CN2Cc3cnnn3-c3ccccc3C2c2ccccc2)cc1 (stereo not given)	none (no result: D1 potentiator, D1 antag, Chronic BCR inh, D1 agonist)
Cc1ccccc1NC(=O)CCl	Chronic BCR inh inconclusive
CCN(CC)c1ccc(/C=C2/C(=O)NC(=O)N(CC3CCCO3)C2=O)cc1 (stereo not given)	none
CN1[C@@H]2CC[C@H]1CC(OC1c3ccccc3CCc3ccccc31)C2 (stereo not given in full)	DRD3 antagonist -91, D1 antag -43, Chronic BCR inh inconclusive, D1 agonist 44
O=C(C1=C[C@@H](C2CCCCC2)C[C@@H](OCc2ccc(CO)cc2)O1)N1CCN(Cc2ccc3c(c2)OCO3)CC1	Chronic BCR inh inconclusive
Cc1ccccc1CCNCc1ccc(Br)cc1	DRD3 antagonist -59
Clc1ccc2c(c1)C(c1ccccc1)=NCc1nncn1-2	none (no result: DRD3 antagonist, D1 potentiator, D1 antag, Chronic BCR inh, D1 agonist)
CCSc1nc2n(n1)C(c1ccc(Cl)cc1Cl)C(C(=O)Nc1ccccc1C)=C(C)N2 (stereo not given)	D1 antag -34, Chronic BCR inh inconclusive (no result: DRD3 antagonist)
CC(=O)OO	none (no result: DRD3 antagonist, D1 potentiator, D1 antag, Chronic BCR inh, D1 agonist)
CNC(C)CC1CCCCC1 (stereo not given)	none (no result: DRD3 antagonist, D1 potentiator, D1 antag, Chronic BCR inh, D1 agonist)
COc1cc(CNCCc2c[nH]c3ccccc23)cc(OC)c1	DRD3 antagonist -68, Chronic BCR inh inconclusive
Cc1cccc(N2C(=O)/C(=C/c3ccc(N4CCN(C)CC4)o3)C(=O)NC2=S)c1C	Chronic BCR inh inconclusive, D1 agonist 68
c1ccc2c(CCNCc3ccc4c(c3)OCO4)c[nH]c2c1	DRD3 antagonist -68, D1 antag -43, D1 agonist 99
COc1ccc(CN2Cc3cnnn3-c3ccccc3C2C#N)cc1 (stereo not given)	DRD3 antagonist -78 (no result: D1 potentiator, D1 antag, Chronic BCR inh, D1 agonist)
CC1(C)C2CC=C(CN3CCOCC3)C1C2 (stereo not given)	DRD3 antagonist -53
CCCCCCC(=O)O[C@H]1CC[C@H]2[C@@H]3CC[C@H]4CC(=O)C=C(C)[C@]4(C)[C@H]3CC[C@]12C	none (no result: DRD3 antagonist, D1 potentiator, D1 antag, Chronic BCR inh, D1 agonist)
CCOc1ccccc1CN1C2CCC1CC(c1ccc(C)cc1)C2 (stereo not given)	DRD3 antagonist -70, D1 antag -41
O=C(COc1ccccc1)N1CCN(CC(O)COc2ccccc2)CC1 (stereo not given)	DRD3 antagonist -74
CCCC(C)C1(CC)C(=O)NC(=O)NC1=O (stereo not given)	none (no result: DRD3 antagonist, D1 potentiator, D1 antag, Chronic BCR inh, D1 agonist)
O=C(Cn1c(=O)oc2ccccc21)N1CCN(c2ccc(N3CCOCC3)nn2)CC1	Chronic BCR inh inconclusive (no result: D1 potentiator)
CCOc1ccc(CNCCc2ccc3c(c2)OCO3)cc1	DRD3 antagonist -86, Chronic BCR inh inconclusive, D1 agonist 30
CN(C)CCc1c[nH]c2ccccc12	none (no result: DRD3 antagonist, D1 potentiator, D1 antag, Chronic BCR inh, D1 agonist)
COc1ccc2ccc(O)c(CN3CC=C(c4ccccc4)CC3)c2c1	DRD3 antagonist inconclusive, Chronic BCR inh inconclusive
Oc1cc[c]([Hg][Cl])cc1	none (no result: DRD3 antagonist, D1 potentiator, D1 antag, Chronic BCR inh, D1 agonist)
O=C(COc1ccccc1)N1CCN(C/C=C/c2ccccc2)CC1	DRD3 antagonist inconclusive
CCOc1ccccc1CNCCc1ccc2c(c1)OCO2	none
CN1C(=S)CN=C(c2ccccc2)c2cc(Cl)ccc21	none (no result: DRD3 antagonist, D1 potentiator, D1 antag, Chronic BCR inh, D1 agonist)
CN(C)CC/C=C1\c2ccccc2COc2ccccc21	DRD3 antagonist -77, D1 antag -79, Chronic BCR inh inconclusive
CCOP(=S)(OCC)O/N=C(\C#N)c1ccccc1	none (no result: DRD3 antagonist, D1 potentiator, D1 antag, Chronic BCR inh, D1 agonist)
O=C1NC(=O)N(c2ccc3c(c2)OCO3)C(=O)/C1=C\c1ccc(N2CCCCC2)o1	Chronic BCR inh inconclusive, D1 agonist 50
CC(c1ccccc1)n1cncc1C(=O)N1CCCC1=O (stereo not given)	DRD3 agonist 30
CNC(C)Cc1ccccc1OC (stereo not given)	none (no result: DRD3 antagonist, D1 potentiator, D1 antag, Chronic BCR inh, D1 agonist)

Compound activity from PubChem BioAssay.
